# Results from article PMC7862700, “An all-to-all approach to the identification of sequence-specific readers for epigenetic DNA modifications on cytosine”.
# Assays:
# Test in all cases: DAPPL (digital affinity profiling via proximity ligation, sequencing); 10 mM Tris-HCl pH 7.5, 50 mM NaCl, 1 mM DTT, 4% glycerol, room temperature, 30 min; GST-TFs on glutathione beads, 16-mer random dsDNA library, 0.1% formaldehyde crosslink after washing; high values mean tight binding
# [1] = biological target: T1, FLI1 (Homo sapiens, UniProt Q01543 1-452); conditions: protein: recombinant; tags: N-terminal GST; dsDNA, one strand shown
# T1 sequence: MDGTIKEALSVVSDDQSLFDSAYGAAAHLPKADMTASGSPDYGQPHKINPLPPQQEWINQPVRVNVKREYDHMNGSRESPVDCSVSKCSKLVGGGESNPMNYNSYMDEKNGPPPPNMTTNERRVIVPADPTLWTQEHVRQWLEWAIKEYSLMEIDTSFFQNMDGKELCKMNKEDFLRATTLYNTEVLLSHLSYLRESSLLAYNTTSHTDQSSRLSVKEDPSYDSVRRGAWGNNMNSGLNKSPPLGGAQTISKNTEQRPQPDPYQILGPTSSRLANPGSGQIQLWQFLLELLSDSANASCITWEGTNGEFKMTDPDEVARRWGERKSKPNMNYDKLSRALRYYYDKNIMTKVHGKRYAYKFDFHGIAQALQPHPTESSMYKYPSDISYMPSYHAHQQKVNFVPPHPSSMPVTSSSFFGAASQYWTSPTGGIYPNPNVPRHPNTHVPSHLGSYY
# In short: (§1)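 GST fusions of human transcription factors were expressed in yeast and captured with glutathione beads. Once given DNA barcodes and pooled alongside a tag-only sample, they were incubated for 30 min at room temperature with 200 nmole of a random double-stranded 16-mer DNA library in Tris/NaCl/DTT/glycerol buffer, then washed, crosslinked (0.1% formaldehyde), proximity-ligated, PCR-amplified and sequenced on an Illumina NextSeq500. The binding signal of each hexamer is its read frequency for a factor divided by its frequency for the tag-only sample.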
# [2] = biological target: T2, ELK1 (Homo sapiens, UniProt P19419 1-428); conditions: protein: recombinant; tags: N-terminal GST; dsDNA, one strand shown
# T2 sequence: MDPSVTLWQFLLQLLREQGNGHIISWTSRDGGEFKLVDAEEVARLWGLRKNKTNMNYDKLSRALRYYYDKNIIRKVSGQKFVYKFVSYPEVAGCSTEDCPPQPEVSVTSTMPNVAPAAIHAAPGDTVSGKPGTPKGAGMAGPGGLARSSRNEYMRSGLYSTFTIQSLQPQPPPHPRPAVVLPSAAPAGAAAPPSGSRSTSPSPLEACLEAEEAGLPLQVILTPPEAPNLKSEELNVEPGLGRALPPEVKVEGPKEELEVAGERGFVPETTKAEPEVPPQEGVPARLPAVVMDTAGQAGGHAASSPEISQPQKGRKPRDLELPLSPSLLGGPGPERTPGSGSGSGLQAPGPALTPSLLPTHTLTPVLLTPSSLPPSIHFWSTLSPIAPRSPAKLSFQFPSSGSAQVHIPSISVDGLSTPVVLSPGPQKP
# In short: as §1
# [3] = biological target: T3, GABPA (Homo sapiens, UniProt Q06546 1-454); conditions: protein: recombinant; tags: N-terminal GST; dsDNA, one strand shown
# T3 sequence: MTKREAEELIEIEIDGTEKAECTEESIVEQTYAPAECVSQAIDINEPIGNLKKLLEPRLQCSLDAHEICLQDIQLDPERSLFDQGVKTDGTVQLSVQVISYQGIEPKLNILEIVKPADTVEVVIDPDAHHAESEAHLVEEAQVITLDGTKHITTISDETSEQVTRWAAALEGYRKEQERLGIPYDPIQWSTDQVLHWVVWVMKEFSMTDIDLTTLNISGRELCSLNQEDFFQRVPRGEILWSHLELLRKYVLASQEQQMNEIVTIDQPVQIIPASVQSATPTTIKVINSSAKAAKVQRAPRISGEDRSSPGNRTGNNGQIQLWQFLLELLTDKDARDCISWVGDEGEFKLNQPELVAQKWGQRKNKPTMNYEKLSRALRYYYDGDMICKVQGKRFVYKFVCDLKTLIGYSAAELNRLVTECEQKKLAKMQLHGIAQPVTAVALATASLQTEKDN
# In short: as §1
# [4] = biological target: T4, ERG (Homo sapiens, UniProt P11308 1-479); conditions: protein: recombinant; tags: N-terminal GST; dsDNA, one strand shown
# T4 sequence: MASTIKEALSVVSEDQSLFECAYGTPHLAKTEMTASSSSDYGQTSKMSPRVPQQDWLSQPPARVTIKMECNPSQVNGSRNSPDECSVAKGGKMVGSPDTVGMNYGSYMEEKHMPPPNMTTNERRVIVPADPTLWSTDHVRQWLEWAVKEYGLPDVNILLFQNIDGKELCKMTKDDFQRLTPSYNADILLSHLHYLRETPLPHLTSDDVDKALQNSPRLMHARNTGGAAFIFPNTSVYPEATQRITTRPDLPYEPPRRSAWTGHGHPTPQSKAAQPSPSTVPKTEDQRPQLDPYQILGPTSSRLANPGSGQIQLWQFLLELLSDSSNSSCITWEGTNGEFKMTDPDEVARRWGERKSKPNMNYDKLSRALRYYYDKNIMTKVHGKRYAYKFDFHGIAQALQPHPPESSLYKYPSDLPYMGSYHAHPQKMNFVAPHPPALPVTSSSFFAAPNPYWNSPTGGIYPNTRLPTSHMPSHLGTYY
# In short: as §1
# [5] = biological target: ELF1 (Homo sapiens, UniProt P32519 1-619); conditions: protein: recombinant; tags: N-terminal GST; dsDNA, one strand shown
# In short: as §1
# [6] = biological target: T5, EHF (Homo sapiens, UniProt Q9NZC4 1-300); conditions: protein: recombinant; tags: N-terminal GST; dsDNA, one strand shown
# T5 sequence: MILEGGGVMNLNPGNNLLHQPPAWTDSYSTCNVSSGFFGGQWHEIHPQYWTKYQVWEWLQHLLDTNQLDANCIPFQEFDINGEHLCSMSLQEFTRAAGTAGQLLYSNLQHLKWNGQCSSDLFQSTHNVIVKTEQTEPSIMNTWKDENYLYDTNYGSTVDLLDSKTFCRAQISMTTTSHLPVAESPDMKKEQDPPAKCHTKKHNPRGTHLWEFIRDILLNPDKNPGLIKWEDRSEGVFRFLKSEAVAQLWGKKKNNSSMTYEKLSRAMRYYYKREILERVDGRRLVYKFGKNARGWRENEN
# In short: as §1
# [7] = biological target: SPI1 (Homo sapiens, UniProt P17947 1-270); conditions: protein: recombinant; tags: N-terminal GST; dsDNA, one strand shown
# In short: as §1
# [8] = biological target: SPIB (Homo sapiens, UniProt Q01892 1-262); conditions: protein: recombinant; tags: N-terminal GST; dsDNA, one strand shown
# In short: as §1
# [9] = biological target: T6, ELK3 (Homo sapiens, UniProt P41970 1-407); conditions: protein: recombinant; tags: N-terminal GST; dsDNA, one strand shown
# T6 sequence: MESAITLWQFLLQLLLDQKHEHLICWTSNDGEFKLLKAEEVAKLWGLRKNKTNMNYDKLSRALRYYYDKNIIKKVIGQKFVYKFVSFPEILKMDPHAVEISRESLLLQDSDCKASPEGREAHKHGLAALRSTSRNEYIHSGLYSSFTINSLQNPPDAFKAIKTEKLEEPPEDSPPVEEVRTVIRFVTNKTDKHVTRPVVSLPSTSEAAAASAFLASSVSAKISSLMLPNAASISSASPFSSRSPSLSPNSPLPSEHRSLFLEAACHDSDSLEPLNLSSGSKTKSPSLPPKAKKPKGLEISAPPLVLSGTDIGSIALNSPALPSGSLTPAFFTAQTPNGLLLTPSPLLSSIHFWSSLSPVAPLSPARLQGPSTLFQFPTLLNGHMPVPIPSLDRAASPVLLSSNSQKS
# In short: as §1
# [10] = biological target: T7, FEV (Homo sapiens, UniProt Q99581 1-238); conditions: protein: recombinant; tags: N-terminal GST; dsDNA, one strand shown
# T7 sequence: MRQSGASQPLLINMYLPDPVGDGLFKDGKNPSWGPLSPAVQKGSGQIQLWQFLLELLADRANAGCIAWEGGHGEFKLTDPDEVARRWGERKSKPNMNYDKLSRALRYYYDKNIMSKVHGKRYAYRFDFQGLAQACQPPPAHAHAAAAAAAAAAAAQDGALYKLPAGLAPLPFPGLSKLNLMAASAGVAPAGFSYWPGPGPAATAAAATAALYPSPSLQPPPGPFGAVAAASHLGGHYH
# In short: as §1
# [11] = biological target: ETV5 (Homo sapiens, UniProt P41161 1-510); conditions: protein: recombinant; tags: N-terminal GST; dsDNA, one strand shown
# In short: as §1
# [12] = biological target: HSF1 (Homo sapiens, UniProt Q00613 1-529); conditions: protein: recombinant; tags: N-terminal GST; chain copies: 3; dsDNA, one strand shown
# In short: as §1
# [13] = biological target: T8, SPIC (Homo sapiens, UniProt Q8N5J4 1-248); conditions: protein: recombinant; tags: N-terminal GST; dsDNA, one strand shown
# T8 sequence: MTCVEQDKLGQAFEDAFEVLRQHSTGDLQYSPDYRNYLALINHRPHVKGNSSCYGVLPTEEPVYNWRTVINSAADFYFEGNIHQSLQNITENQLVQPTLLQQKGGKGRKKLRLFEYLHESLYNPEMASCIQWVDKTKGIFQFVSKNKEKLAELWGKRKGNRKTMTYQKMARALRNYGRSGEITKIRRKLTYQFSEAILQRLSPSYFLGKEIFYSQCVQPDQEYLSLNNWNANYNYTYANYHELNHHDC
# In short: as §1
# [14] = biological target: ELF4 (Homo sapiens, UniProt Q99607 1-663); conditions: protein: recombinant; tags: N-terminal GST; dsDNA, one strand shown
# In short: as §1
# [15] = biological target: T9, ELK4 (Homo sapiens, UniProt P28324-2 1-405); conditions: protein: recombinant; tags: N-terminal GST; dsDNA, one strand shown
# T9 sequence: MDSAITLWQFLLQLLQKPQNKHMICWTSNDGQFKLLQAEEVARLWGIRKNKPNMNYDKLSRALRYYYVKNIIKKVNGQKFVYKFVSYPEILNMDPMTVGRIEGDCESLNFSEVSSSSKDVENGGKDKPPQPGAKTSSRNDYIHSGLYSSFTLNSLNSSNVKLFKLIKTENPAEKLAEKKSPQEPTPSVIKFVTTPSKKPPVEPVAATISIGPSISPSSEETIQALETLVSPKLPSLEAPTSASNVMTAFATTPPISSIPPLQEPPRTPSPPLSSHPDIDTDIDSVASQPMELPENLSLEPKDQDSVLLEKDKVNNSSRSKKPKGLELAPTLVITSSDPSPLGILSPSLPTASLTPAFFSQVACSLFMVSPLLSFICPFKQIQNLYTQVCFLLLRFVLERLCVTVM
# In short: as §1
# [16] = biological target: T10, ETV2 (Homo sapiens, UniProt O00321 1-342); conditions: protein: recombinant; tags: N-terminal GST; dsDNA, one strand shown
# T10 sequence: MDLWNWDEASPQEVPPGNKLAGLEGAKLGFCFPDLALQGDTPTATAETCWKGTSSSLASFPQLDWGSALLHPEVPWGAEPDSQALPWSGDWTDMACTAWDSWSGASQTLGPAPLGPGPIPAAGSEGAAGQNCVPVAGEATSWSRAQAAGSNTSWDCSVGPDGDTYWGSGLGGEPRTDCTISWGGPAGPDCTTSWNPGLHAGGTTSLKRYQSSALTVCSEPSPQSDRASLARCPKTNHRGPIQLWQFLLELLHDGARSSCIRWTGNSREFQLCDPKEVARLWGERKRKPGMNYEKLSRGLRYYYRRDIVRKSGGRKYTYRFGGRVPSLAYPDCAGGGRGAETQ
# In short: as §1
# [17] = biological target: T11, ELF3 (Homo sapiens, UniProt P78545 1-371); conditions: protein: recombinant; tags: N-terminal GST; dsDNA, one strand shown
# T11 sequence: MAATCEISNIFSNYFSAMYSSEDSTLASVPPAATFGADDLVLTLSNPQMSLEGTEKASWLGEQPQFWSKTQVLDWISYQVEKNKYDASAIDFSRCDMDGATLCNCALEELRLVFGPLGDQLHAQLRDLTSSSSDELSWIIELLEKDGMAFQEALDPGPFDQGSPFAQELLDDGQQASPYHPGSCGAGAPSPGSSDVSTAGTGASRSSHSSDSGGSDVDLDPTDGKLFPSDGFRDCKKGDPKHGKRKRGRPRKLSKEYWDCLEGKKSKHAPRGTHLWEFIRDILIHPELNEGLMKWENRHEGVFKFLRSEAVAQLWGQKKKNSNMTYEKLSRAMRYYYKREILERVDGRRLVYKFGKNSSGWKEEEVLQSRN
# In short: as §1
# [18] = biological target: CRX (Homo sapiens, UniProt O43186 1-299); conditions: protein: recombinant; tags: N-terminal GST; dsDNA, one strand shown
# In short: as §1
# [19] = biological target: ETV1 (Homo sapiens, UniProt P50549 1-477); conditions: protein: recombinant; tags: N-terminal GST; dsDNA, one strand shown
# In short: as §1
# Sequence of SPIB (Q01892 whole entry): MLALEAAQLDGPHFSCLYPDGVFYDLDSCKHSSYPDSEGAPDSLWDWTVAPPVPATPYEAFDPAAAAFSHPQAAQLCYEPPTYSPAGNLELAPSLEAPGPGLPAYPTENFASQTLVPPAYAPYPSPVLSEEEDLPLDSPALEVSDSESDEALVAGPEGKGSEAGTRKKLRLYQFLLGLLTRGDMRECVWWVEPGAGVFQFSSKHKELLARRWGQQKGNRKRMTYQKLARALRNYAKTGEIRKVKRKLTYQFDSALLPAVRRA
# Sequence of ELF4 (Q99607 whole entry): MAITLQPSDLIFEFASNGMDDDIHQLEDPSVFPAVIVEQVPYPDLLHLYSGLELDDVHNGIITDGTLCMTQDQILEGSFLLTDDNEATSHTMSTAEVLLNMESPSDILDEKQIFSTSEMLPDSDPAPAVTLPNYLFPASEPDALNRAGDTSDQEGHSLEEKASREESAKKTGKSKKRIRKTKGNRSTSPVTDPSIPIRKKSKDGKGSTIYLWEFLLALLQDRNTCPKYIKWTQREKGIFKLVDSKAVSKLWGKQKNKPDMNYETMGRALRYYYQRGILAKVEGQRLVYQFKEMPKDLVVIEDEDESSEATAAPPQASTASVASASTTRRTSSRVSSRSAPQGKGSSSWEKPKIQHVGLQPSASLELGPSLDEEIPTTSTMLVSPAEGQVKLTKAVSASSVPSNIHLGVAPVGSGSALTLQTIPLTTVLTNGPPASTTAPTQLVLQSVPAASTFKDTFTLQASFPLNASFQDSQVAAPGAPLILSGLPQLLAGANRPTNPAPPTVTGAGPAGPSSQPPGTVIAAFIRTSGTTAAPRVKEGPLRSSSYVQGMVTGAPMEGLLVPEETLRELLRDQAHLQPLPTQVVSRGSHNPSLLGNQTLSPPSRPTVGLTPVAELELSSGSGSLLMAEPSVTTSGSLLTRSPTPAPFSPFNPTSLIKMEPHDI
# Sequence of ELF1 (P32519 whole entry): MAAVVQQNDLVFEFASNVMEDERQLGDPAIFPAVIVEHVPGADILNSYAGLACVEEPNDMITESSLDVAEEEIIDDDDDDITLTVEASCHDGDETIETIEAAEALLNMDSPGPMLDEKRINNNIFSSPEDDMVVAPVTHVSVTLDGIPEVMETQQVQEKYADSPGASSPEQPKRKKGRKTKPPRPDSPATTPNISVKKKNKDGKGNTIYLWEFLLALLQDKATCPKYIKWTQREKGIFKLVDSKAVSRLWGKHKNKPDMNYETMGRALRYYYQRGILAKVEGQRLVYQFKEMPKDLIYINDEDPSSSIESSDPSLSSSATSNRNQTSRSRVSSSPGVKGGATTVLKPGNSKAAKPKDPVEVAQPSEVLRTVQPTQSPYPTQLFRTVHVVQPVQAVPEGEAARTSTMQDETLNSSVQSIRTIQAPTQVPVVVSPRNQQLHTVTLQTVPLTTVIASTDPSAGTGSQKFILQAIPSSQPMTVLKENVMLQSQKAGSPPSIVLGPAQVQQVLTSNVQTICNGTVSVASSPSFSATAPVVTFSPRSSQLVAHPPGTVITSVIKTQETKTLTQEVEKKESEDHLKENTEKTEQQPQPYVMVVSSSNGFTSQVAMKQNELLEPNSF
# Sequence of HSF1 (Q00613 whole entry): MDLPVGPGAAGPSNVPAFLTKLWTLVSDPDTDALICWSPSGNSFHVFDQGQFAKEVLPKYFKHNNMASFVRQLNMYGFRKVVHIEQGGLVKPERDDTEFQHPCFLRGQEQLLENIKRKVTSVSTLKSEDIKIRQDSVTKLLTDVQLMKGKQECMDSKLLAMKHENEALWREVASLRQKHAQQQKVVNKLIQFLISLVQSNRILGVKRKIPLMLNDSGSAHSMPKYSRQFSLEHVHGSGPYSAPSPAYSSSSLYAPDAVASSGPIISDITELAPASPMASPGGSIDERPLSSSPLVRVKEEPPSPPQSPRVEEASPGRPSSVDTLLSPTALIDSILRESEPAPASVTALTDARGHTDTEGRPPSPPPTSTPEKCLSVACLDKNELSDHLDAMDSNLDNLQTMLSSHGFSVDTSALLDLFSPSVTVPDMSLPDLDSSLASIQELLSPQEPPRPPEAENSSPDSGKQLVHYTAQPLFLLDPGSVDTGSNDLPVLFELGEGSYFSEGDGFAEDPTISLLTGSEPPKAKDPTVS
# Sequence of ETV5 (P41161 whole entry): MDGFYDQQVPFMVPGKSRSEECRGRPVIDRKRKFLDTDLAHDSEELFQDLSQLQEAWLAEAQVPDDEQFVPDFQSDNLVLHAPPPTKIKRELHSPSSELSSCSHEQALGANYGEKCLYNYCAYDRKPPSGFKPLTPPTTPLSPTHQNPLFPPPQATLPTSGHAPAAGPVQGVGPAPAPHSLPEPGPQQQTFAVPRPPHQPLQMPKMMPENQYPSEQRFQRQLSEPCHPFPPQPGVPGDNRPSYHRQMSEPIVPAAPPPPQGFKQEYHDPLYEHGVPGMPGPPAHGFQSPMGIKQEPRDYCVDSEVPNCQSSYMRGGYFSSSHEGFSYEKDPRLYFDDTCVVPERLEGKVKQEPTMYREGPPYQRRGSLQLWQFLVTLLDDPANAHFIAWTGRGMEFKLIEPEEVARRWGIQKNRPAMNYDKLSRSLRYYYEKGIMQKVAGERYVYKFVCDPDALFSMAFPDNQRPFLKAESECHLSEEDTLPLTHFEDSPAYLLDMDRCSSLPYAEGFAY
# Sequence of CRX (O43186 whole entry): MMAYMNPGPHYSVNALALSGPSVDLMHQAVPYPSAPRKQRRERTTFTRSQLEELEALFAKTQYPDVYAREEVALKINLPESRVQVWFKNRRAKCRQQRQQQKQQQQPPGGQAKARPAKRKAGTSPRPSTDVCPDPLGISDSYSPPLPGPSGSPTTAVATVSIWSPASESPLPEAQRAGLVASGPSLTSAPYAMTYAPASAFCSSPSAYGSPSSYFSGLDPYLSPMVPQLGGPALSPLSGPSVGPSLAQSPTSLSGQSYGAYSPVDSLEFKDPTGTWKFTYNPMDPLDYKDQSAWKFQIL
# Sequence of ETV1 (P50549 whole entry): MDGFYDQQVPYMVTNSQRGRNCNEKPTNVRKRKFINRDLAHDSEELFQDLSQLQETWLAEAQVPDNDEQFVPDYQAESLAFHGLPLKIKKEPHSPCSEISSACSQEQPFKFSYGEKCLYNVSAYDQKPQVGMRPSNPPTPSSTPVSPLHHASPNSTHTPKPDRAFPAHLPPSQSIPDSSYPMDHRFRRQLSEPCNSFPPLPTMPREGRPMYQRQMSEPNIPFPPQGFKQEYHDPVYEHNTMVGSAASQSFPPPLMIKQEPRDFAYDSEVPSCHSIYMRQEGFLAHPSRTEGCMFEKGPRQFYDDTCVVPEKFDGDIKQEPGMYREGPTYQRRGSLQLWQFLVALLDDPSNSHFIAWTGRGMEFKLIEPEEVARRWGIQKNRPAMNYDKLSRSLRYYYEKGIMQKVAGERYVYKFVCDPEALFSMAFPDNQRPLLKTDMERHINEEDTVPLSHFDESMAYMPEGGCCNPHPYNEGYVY
sequence,measurement,setting,value
TTGTGT,binding signal,[1],"1.25 fold enrichment (6-mer frequency, TF over GST control)"
same,binding signal,[2],"1.28 fold enrichment (6-mer frequency, TF over GST control)"
same,binding signal,[3],"1.15 fold enrichment (6-mer frequency, TF over GST control)"
same,binding signal,[4],"1.12 fold enrichment (6-mer frequency, TF over GST control)"
same,binding signal,[5],"1.18 fold enrichment (6-mer frequency, TF over GST control)"
same,binding signal,[6],"1.08 fold enrichment (6-mer frequency, TF over GST control)"
same,binding signal,[7],"1.09 fold enrichment (6-mer frequency, TF over GST control)"
same,binding signal,[8],"1.25 fold enrichment (6-mer frequency, TF over GST control)"
same,binding signal,[9],"1.22 fold enrichment (6-mer frequency, TF over GST control)"
same,binding signal,[10],"1.15 fold enrichment (6-mer frequency, TF over GST control)"
same,binding signal,[11],"1.14 fold enrichment (6-mer frequency, TF over GST control)"
same,binding signal,[12],"1.05 fold enrichment (6-mer frequency, TF over GST control)"
same,binding signal,[13],"1.04 fold enrichment (6-mer frequency, TF over GST control)"
same,binding signal,[14],"1.2 fold enrichment (6-mer frequency, TF over GST control)"
same,binding signal,[15],"1.28 fold enrichment (6-mer frequency, TF over GST control)"
same,binding signal,[16],"1.29 fold enrichment (6-mer frequency, TF over GST control)"
same,binding signal,[17],"1.14 fold enrichment (6-mer frequency, TF over GST control)"
same,binding signal,[18],"1.12 fold enrichment (6-mer frequency, TF over GST control)"
same,binding signal,[19],"1.09 fold enrichment (6-mer frequency, TF over GST control)"
